Screening results (PubChem BioAssay)
TrxR1 inh: blocks rat thioredoxin reductase 1; 1% of 390,000 active; AID 588453; recombinant rTrxR1, NADPH fluorescence consumption, selenite substrate; O89049; Potency, µM (doses to about 114 µM), without a hit: at the highest dose activity change, negative = inhibition, actives largely listed as inhibitors; note: potency is the fitted concentration of half-maximal effect; nearly all actives have a fitted effect of over 65% in size
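Rat TrxR1 (90 nM in the dispensed reagent) was pre-reduced with 400 uM NADPH for 5 min at room temperature, then incubated with compound for 15 min. After 400 uM selenite was added, NADPH fluorescence (Ex 340/Em 450 nm) was followed for 8 min.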
TrxR1 substrate: is turned over as a substrate by rat TrxR1; O89049; purified TrxR1 substrate turnover, NADPH consumption readout; Potency, µM (top dose mostly 114 µM), for inactives: at the top dose activity change, negative = substrate turnover; 0.01% of 390,000 active; note: potency is the fitted concentration of half-maximal effect; nearly all actives have a fitted effect of over 50% in size
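Rat TrxR1, dispensed at 90 nM, was prereduced with 400 uM NADPH (final) for 5 min at ~22 deg C, then incubated with compound 15 min before 400 uM selenite. A first-read NADPH fluorescence drop versus no-compound background flagged substrates.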
Giardia killer: kills Giardia lamblia. Giardia lamblia trophozoite viability. activity change, % at 7.66 µM, hits read low. 0.15% of 340,000 active. AID 540267; in the data active = activity change below about -80%; inconclusive = between about -30% and that limit;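 note: parasites exposed to compound for two days anaerobically before the ATP read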
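Trophozoites 100 cells/well + cpd; 48 hrs, 37 deg C, anaerobic. ATPLite 1-Step added, 15-30 min RT, luminescence read (ATP-based viability).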
GALK inh: galactokinase (human) inhibition; P51570; Purified GALK, Kinase-Glo residual ATP luminescence; Potency, µM (series often up to 57.5 µM), for inactives: at the highest dose activity change, negative = inhibition, actives largely listed as inhibitors; 0.007% of 270,000 active; note: potency is the fitted concentration of half-maximal effect
Target sequence (P51570 whole entry, looked up): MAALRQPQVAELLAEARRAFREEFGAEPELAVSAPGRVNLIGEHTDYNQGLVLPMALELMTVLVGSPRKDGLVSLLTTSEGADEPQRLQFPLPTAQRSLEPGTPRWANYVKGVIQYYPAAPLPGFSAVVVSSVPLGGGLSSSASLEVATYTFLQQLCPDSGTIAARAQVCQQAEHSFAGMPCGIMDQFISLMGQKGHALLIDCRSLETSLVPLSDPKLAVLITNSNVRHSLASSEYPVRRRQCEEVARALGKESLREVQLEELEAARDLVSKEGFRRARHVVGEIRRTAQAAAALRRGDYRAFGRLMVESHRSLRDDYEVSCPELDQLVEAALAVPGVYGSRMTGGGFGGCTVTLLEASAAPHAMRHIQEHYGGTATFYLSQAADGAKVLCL
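5 nM enzyme, 35 uM ATP, 100 uM galactose, 20 mM HEPES pH8.0, 5 mM MgCl2; 1 h RT; residual ATP by Kinase-Glo Plus luminescence, qHTS format.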
PI4K2A block: blocks human PI4K2A kinase activity. Q9BTU6. purified PI4K2A, ADP-Glo luminescence, 1 h; hits give low values. activity change, negative = inhibition, % at 76.9 µM. 0.13% of 420,000 active. AID 1346378; in the data active = activity change below about -50%; inconclusive = mostly about -30% to -49%;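 note: -100% = wells without enzyme as full effect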
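PI4K2A activity was measured by ADP-Glo luminescence: enzyme (4 ug/mL stock) and phosphatidylinositol (1.2 mM stock) in Tris pH 7.5/MgCl2/EGTA/Triton X-100 buffer were reacted with ATP (300 microM stock) for one hour at ambient temperature.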
FBPA coupling cs: inhibits coupling enzyme system, counter-screen for aldolase hits. coupling enzyme system counterscreen, AmpLite Red fluorescence. activity change, negative = inhibition, % at 58.2 µM, hits read low. 0.67% of 290,000 active. AID 2472; in the data active = activity change below about -30%
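Fluorescence at 525 nm excitation and 598 nm emission measured inhibition of the coupled detection system without aldolase. Compounds (at 57.5 uM final) were preincubated 10 min at room temperature with coupling enzyme reagent before a 20 min substrate/AmpLite Red step.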
* = called active by the depositor; ? = inconclusive; · = not tested or not shown; [ ] = dose if it differs, or a comment. Rows were chosen to be rich in hits. Some 1.5% of all compounds tested hit in one or more screens of this group. Unless noted, calls come from the whole dose curve; as a rule, active = well fitted curve in the direction sought with a large enough effect; inconclusive = small, poorly fitted or top-dose-only effect, or another doubt; inactive = no such curve, though single readings can be large; an effect the other way counts as inactive or inconclusive. Unless noted, % is set by controls: 0 for no effect and ±100 for the full control effect.

SMILES	TrxR1 inh	TrxR1 substrate	Giardia killer	GALK inh	PI4K2A block	FBPA coupling cs
O=C(CSc1nc2ccccc2nc1N1CCCCC1)N1CCN(S(=O)(=O)c2ccccc2)CC1	·	·	·	·	1	·
Cc1nc(N2CCN(C(=O)c3ccco3)CC2)c(C#N)c2c1CCCC2	12%	22%	30	7%	7	-2
CCCOc1ccc(/C(O)=C2/C(=O)C(=O)N(CCCN3CCOCC3)C2c2ccncc2)cc1 (centres undefined)	·	·	·	0%	·	-62*
CC(C)Cn1cc(NC(=O)NCc2cccc(Cl)c2)c2ccccc2c1=O	3%	38%	·	·	?	·
CCOC(=O)c1[nH]c(=O)[nH]c1COC(=O)c1cc2ccccc2o1	3.2µM*	1%	1	3%	0	1
O=C(CCc1ccc(O)cc1)c1c(O)cc(O)cc1O	10µM*	5%[57.1 µM]	4	-3%	0	0
Cc1c(C(=O)c2ccc(Cl)cc2[N+](=O)[O-])c2ccccn2c1CCC#N	-21%[57.1 µM]	-2%[57.1 µM]	-100*	2%	-2	6
O=C(CSc1nc2ccc(N3CCOCC3)cc2c(=O)n1CCc1ccccc1)NCC1CCCO1 (centres undefined)	6%	17%	16	0%	-2	-31*
CC1(C)Cc2c(C#N)c(OCC(=O)c3ccccc3)nc(-c3ccoc3)c2CO1	50µM*	-4%	-8	-2%	2	1
CCOc1cc(CCNC(=O)c2cc3ccsc3n2C)ccc1OC	·	·	·	·	0	·
Cc1cc(F)c(Nc2ncnc3cc(OCc4ccccc4)ccc23)cc1O	·	·	·	·	·	2
CCOC(=O)CCS(=O)(=O)c1nc(-c2ccccc2)cc(C(F)(F)F)n1	16µM*	6%	-5	1%	11	2
COC(=O)Nc1ccccc1C(=O)N1CCN(c2ccc(C)cc2)CC1	-1%	2%	-6	0%	-1	-3
C=CCN1C=C2C(=O)C(C)(OC(=O)c3cccs3)C(=O)C=C2C=C1CCCC(=O)OC (centres undefined)	-20%	-9%	0	-2%	-9	-7
O=C(CSc1ccccn1)Nc1nc2ccccc2s1	-9%	-1%	-2	0%	1	2
Cc1cccc(N(Cc2cc3ccc(C)cc3[nH]c2=O)C(=O)c2ccco2)c1	35µM*	3%	4	0%	-1	8
Cc1ccc(C(=O)/C=C/c2ccc(-c3ccc(C)cc3)o2)cc1	18µM*	-9%	0	1%	-9	0
Cc1cccc(N2CCN(C(=S)Nc3ccc4nc(N5CCN(C)CC5)cc(C)c4c3)CC2)c1C	-6%	-2%	-82*	0%	-1	3
COCCN1C(=O)c2oc3ccccc3c(=O)c2C1c1ccc(C(=O)OC)cc1 (centres undefined)	17%[57.1 µM]	8%[57.1 µM]	-6	-3%	-2	0
CCOc1ccc(C(C)=O)cc1COC(=O)c1ccccc1C(=O)N(C)Cc1ccccc1	50µM*	-6%	-19	·	8	·
CC1(OC(=O)C2CCCC2)C(=O)C=C2C=C(c3ccsc3)N(c3cccc(C#N)c3)C=C2C1=O (centres undefined)	·	·	·	·	·	-4
C=C1C[C@@]23CC[C@H]4[C@@](C)(CCC[C@@]4(C)C(=O)O)[C@@H]2CC[C@]1(O)C3	10%[57.1 µM]	6%[57.1 µM]	·	·	3	·
Cc1c(C(=O)N2CCCC2)oc2c1-c1[nH]ncc1CC2	1%[57.1 µM]	-1%[57.1 µM]	2	·	-2	-49*
Cc1cc(C)c(S(=O)(=O)Nc2cc(SCC(=O)O)c(O)c3ccccc23)cc1C	?	-11%	21	0%	?	-53*
CN(C)c1cc(F)c(C=O)cc1F	-2%	-6%	·	·	·	·
SMILES	TrxR1 inh	TrxR1 substrate	Giardia killer	GALK inh	PI4K2A block	FBPA coupling cs
O=C(NC1CCCCCC1)c1ccccc1-c1ccccc1	0%	-3%	0	-1%	-1	3
COC1=CC(=O)C=C(OC)C1=O	32µM*	-23%	-24	·	-7	-81*
Cc1cc(C)cc(N2C(=O)C=CC2=O)c1	1.1µM*	-2%	-21	·	1	·
Cc1ccc(N2C(=O)CS/C2=C(\C(Cl)=C(Cl)Cl)[N+](=O)[O-])cc1	32µM*	0%	-16	2%	-12	2
CNC(=O)CCc1nc(-c2ccc(C(C)C)cc2)no1	·	·	·	·	-4	·
CCc1nnc(SCC(=O)N(C)c2ccccc2)c2cc3sccc3n12	-5%	-9%	·	·	-4	·
O=C(c1ccc([N+](=O)[O-])o1)N1CCc2ccccc21	-21%[57.1 µM]	-7%[57.1 µM]	-88*	·	-9	1
CN1c2ccccc2C(C)(C)C12CC(CCl)=NO2 (centres undefined)	25µM*	-2%[57.1 µM]	-2	0%	4	0
COc1ccc2ccc3c(c2c1)N=CC1(O3)N(C)c2ccccc2C1(C)C (centres undefined)	-4%	-21%	5	0%	?	2
O=C(c1ccccc1)c1ccccc1N1C(=O)C=CC1=O	2.2µM*	13%[57.1 µM]	0	1%	4	1
Cc1ccc(S(=O)(=O)N2CCN(c3nc(-n4cncn4)nc4ccccc34)CC2)cc1	15%	9%	·	·	·	·
O=C(C[n+]1c2ccccc2cc2ccccc21)c1ccc(F)cc1	-24%	8%	·	·	·	·
Cc1nc([N+](=O)[O-])c(Br)n1CC(=O)c1ccccc1	11µM*	-9%	-9	-1%	3	3
COc1cc(NC(=S)N2CCN(CCO)CC2)c(OC)cc1Cl	7%	-1%	6	8%	2	-2
COc1ccc(OC)c(NC(=O)c2c(NCc3cccs3)sc3c2CCCC3)c1	45µM*	-5%	-2	·	-10	·
COc1ccccc1N(C(=O)CCl)c1cn(C(C)=O)c2ccccc12	4µM*	-9%	-26	4%	17	1
Cc1ccc(-n2ncc(C(=O)NCCCN3CCN(C)CC3)c2C2CCN(C(=O)OC(C)(C)C)CC2)cc1	12%	-1%	·	·	-3	·
CCOCCCNC(=O)C(c1ccccc1)N(Cc1cccs1)C(=O)c1ccc(NC(C)=O)cc1 (centres undefined)	-1%	6%[2.29 µM]	·	·	-16	·
O=C(c1ccco1)N(CCC(c1ccccc1)c1ccco1)Cc1ccco1 (centres undefined)	?	-2%	-1	-2%	-24	1
O=C(NP(=O)(N1CCOCC1)N1CCOCC1)C1=C(N2CCOCC2)/C(=C\c2ccccc2)CC1	14µM*	41%	16	-1%	10	-1
